We go through 39 compounds from ChEMBL document CHEMBL3988442, “University of Dundee, Small-Polar-MMV Screening Library” (2021).

The test system of the first assay is Trypanosoma cruzi. The experiment in a line: Trypanosoma cruzi phosphomannomutase and mannose-1-phosphate guanylyltransferase assay. The class given is functional. Also noted: scale not given: direction of the effect not stated beside the values. The conditions noted are these: 10 µM.
Turning to `Cc1nc(C2CCCN2CC(=O)N(Cc2ccsc2)C2CC2)no1` (stereo not drawn), the Percent Effect stood at 5.48%.
Same read-out and setting: the same measure for `CC(C)S(=O)(=O)N1CCC(c2cc3n(n2)[C@@H](C(F)(F)F)C[C@@H](C)N3)C1` (stereo partly drawn): 4.13%; for `O=C(CSCC1CC1)N1CCCC(c2nccn2Cc2ccncc2)C1` (stereo not drawn): 2.62%.
On the same count and under the same terms, with `CC(=O)N1CCCN(c2nccc(-c3cn(C)nc3C)n2)CC1` the figure was 0.682%; with `COc1ccc(C2CCCN2S(=O)(=O)N(C)CC(C)C)cc1` (stereo not drawn), -2.62%.
On the same count and under the same terms, with `Cc1cccc2[nH]c(C3CCN(C(=O)c4ccnn4C)CC3)nc12` the figure was -4.62%; with `Cc1nc(CN2CCc3nn(C(C)C)c(=O)cc3C2)oc1C`, -3.83%.
For `COc1cc(CNC(=O)NCc2c(C)cc(C)[nH]c2=O)ccc1C`, the Percent Effect stood at 5.64%.
Turning to `Fc1cccc(-c2nc(CN3CCOC(Cn4cccn4)C3)co2)c1` (stereo not drawn), the Percent Effect is -2.36%.
`O=C([C@@H]1CC[C@@H]2[C@@H](CCN2Cc2ccoc2)O1)N1CCCC1`: the Percent Effect was found to be 0.684%.
Same read-out and setting: with `Cn1cccc1C(=O)N1CCC2(CC1)CN(c1ccccn1)CCO2` the figure was 9.54%; with `CCc1ccc(NS(=O)(=O)CC2=NC(=O)n3cccc3C2=O)cc1`, -0.786%; with `CC(=O)c1ccc(OCC(=O)NC(C)CCc2ccco2)cc1` (stereo not drawn), -7.34%.
On the same count and under the same terms, the same measure for `CN(C)CC(=O)N1CCCC2(CCC(=O)N(CCc3c[nH]cn3)C2)C1` (stereo not drawn): 1.48%; for `N#Cc1cccc(S(=O)(=O)N2CCCCC2CCN2CCCC2=O)c1` (stereo not drawn): 4.76%; for `O=C(NCC(O)c1ccc(F)c(F)c1)c1cccnc1O` (stereo not drawn): -0.198%.
On the same count and under the same terms, with `Cc1cccc(CN2C(=O)CC[C@@H]3[C@H]2CCN3Cc2ccc(C)s2)n1` the figure was -1.57%; with `CC(=O)N1CC[C@H]2OCC[C@@]2(C(=O)NCc2ccco2)C1`, -2.12%; with `CSC(C)(C)CNC(=O)NC1CCN(C)CC1`, 3.21%.
On to `CN(Cc1ncc(-c2ccccc2)o1)CC1CCCN1c1cccnn1` (stereo not drawn), for which the Percent Effect amounted to 7.74%.
As for `Cc1noc([C@H]2C[C@@H]3CCN(CC4CC4)C[C@H]3O2)n1`, the Percent Effect was -1.48%.
The same measure, in the same setting: the same measure for `O=C(O)c1cc2c(nc1O)CC(c1cccc(Cl)c1)CC2=O` (stereo not drawn): -5.7%; for `COCCCC(=O)NS(=O)(=O)c1ccc2c(c1)OCCCO2`: -7.94%; for `Cc1nn(C)c(Cl)c1CNCc1cccnc1N1CCOCC1`: 0.682%.
The same measure, in the same setting: with `CN(Cc1ccc(F)cc1)CC1(O)CCCN(CC(C)(C)C)C1=O` (stereo not drawn) the figure was 3.79%; with `CN(CC(=O)N1CCC(Oc2ccccc2)CC1)c1cnccn1`, 4.74%.
Regarding `CC(=O)N1CCn2c(COCc3csc(C)n3)cnc2C1C` (stereo not drawn), the Percent Effect is 4.05%.
For the compound `Cc1cc(C)c(CNC(=O)N2CCCC2C(N)=O)c(=O)[nH]1` (stereo not drawn), the Percent Effect was -1.95%.
The same measure, in the same setting: with `Cc1ccc(N2CCCC(NCC(=O)NCC3CC3)C2)nn1` (stereo not drawn) the figure was 1.13%; with `O=C1CC(c2ccc(F)c(F)c2)c2snc(C(=O)O)c2N1` (stereo not drawn), -2.36%; with `Cc1nc(-c2ccccc2)sc1C(=O)NCCNc1ncccn1`, -7.94%.
As for `CNS(=O)(=O)c1cccc(CNC(=O)c2c(C)nn(C)c2C)c1`, the Percent Effect was -2.15%.
Still for that read-out and setting: with `Clc1ccc(CN2CCCC(Cn3cncn3)C2)c2ncccc12` (stereo not drawn) the figure was 0.688%.
With `CCN(CC)Cc1cn2c(n1)CN(C(=O)c1cnccn1)CC2`, the Percent Effect was -3.62%.
The same measure, in the same setting: the same measure for `CN(C)C(=O)[C@H]1C[C@@H]2CN(S(=O)(=O)Cc3ccccc3)C[C@H]1O2`: -1.38%; for `CCc1nc(C2CCCN(C(=O)c3cccc4cn[nH]c34)C2)no1` (stereo not drawn): -6.41%.
The same measure, in the same setting: with `CC(C(=O)NCCOc1ccc2c(c1)OCO2)n1cncn1` (stereo not drawn) the figure was -2.17%.
Still for that read-out and setting: the same measure for `CC(C)OCCCNC(=O)CN1CCC(N2CCN(C)C2=O)CC1`: 4.82%; for `CN(C)c1nc2c(c(=O)[nH]1)CCN(C(=O)c1cccc3nccnc13)C2`: 1.87%.

A further assay addresses T1, Arginase-2, mitochondrial (Homo sapiens) (UniProt P78540).
T1 sequence (whole entry): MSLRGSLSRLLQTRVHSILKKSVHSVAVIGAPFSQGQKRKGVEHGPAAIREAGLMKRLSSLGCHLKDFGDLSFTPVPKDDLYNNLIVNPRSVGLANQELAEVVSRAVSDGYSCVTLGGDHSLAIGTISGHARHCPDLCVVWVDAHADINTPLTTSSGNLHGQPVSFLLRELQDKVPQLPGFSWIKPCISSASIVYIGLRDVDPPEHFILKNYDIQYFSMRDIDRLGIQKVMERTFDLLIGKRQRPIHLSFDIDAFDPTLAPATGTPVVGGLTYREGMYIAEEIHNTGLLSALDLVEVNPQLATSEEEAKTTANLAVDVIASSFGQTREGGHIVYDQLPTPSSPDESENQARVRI
Description: in vitro enzyme assay to detect the production of urea directly proportional to the activity of Arginase II. The class given is functional. Set-up: scale not given: in the data most compounds retested in dose-response had high values. The note with it: 33.3 µM.
Regarding `Cc1nc(C2CCCN2CC(=O)N(Cc2ccsc2)C2CC2)no1` (stereo not drawn), the Percent Effect was -4.99%.
For `CC(C)S(=O)(=O)N1CCC(c2cc3n(n2)[C@@H](C(F)(F)F)C[C@@H](C)N3)C1` (stereo partly drawn), the Percent Effect was -1.63%.
On the same count and under the same terms, the same measure for `O=C(CSCC1CC1)N1CCCC(c2nccn2Cc2ccncc2)C1` (stereo not drawn): 2.65%; for `CC(=O)N1CCCN(c2nccc(-c3cn(C)nc3C)n2)CC1`: 0%; for `COc1ccc(C2CCCN2S(=O)(=O)N(C)CC(C)C)cc1` (stereo not drawn): -3.97%.
The same measure, in the same setting: with `Cc1cccc2[nH]c(C3CCN(C(=O)c4ccnn4C)CC3)nc12` the figure was -23.4%; with `Cc1nc(CN2CCc3nn(C(C)C)c(=O)cc3C2)oc1C`, 6.83%; with `COc1cc(CNC(=O)NCc2c(C)cc(C)[nH]c2=O)ccc1C`, 1.15%.
On the same count and under the same terms, the same measure for `Fc1cccc(-c2nc(CN3CCOC(Cn4cccn4)C3)co2)c1` (stereo not drawn): 4.81%; for `O=C([C@@H]1CC[C@@H]2[C@@H](CCN2Cc2ccoc2)O1)N1CCCC1`: 4.71%.
As for `Cn1cccc1C(=O)N1CCC2(CC1)CN(c1ccccn1)CCO2`, the Percent Effect is -55.2%.
For `CCc1ccc(NS(=O)(=O)CC2=NC(=O)n3cccc3C2=O)cc1`, the Percent Effect is -7.57%.
For the compound `CC(=O)c1ccc(OCC(=O)NC(C)CCc2ccco2)cc1` (stereo not drawn), the Percent Effect amounted to 1.91%.
As to `CN(C)CC(=O)N1CCCC2(CCC(=O)N(CCc3c[nH]cn3)C2)C1` (stereo not drawn), the Percent Effect is -45.5%.
Turning to `N#Cc1cccc(S(=O)(=O)N2CCCCC2CCN2CCCC2=O)c1` (stereo not drawn), the Percent Effect came to 2%.
Consider `O=C(NCC(O)c1ccc(F)c(F)c1)c1cccnc1O` (stereo not drawn), for which the Percent Effect is -4.39%.
Same read-out and setting: the same measure for `Cc1cccc(CN2C(=O)CC[C@@H]3[C@H]2CCN3Cc2ccc(C)s2)n1`: 0.233%; for `CC(=O)N1CC[C@H]2OCC[C@@]2(C(=O)NCc2ccco2)C1`: -44.3%; for `CSC(C)(C)CNC(=O)NC1CCN(C)CC1`: 15.6%.
On the same count and under the same terms, the same measure for `CN(Cc1ncc(-c2ccccc2)o1)CC1CCCN1c1cccnn1` (stereo not drawn): -1.9%; for `Cc1noc([C@H]2C[C@@H]3CCN(CC4CC4)C[C@H]3O2)n1`: -0.645%; for `O=C(O)c1cc2c(nc1O)CC(c1cccc(Cl)c1)CC2=O` (stereo not drawn): -6.16%.
Same read-out and setting: the same measure for `COCCCC(=O)NS(=O)(=O)c1ccc2c(c1)OCCCO2`: 5.75%; for `Cc1nn(C)c(Cl)c1CNCc1cccnc1N1CCOCC1`: -3.55%; for `CN(Cc1ccc(F)cc1)CC1(O)CCCN(CC(C)(C)C)C1=O` (stereo not drawn): 3.09%.
For the compound `CN(CC(=O)N1CCC(Oc2ccccc2)CC1)c1cnccn1`, the Percent Effect turned out to be 2.4%.
On the same count and under the same terms, the same measure for `CC(=O)N1CCn2c(COCc3csc(C)n3)cnc2C1C` (stereo not drawn): -55.7%; for `Cc1cc(C)c(CNC(=O)N2CCCC2C(N)=O)c(=O)[nH]1` (stereo not drawn): 1.5%.
Turning to `Cc1ccc(N2CCCC(NCC(=O)NCC3CC3)C2)nn1` (stereo not drawn), the Percent Effect is -1.94%.
Still for that read-out and setting: the same measure for `O=C1CC(c2ccc(F)c(F)c2)c2snc(C(=O)O)c2N1` (stereo not drawn): 0.176%; for `Cc1nc(-c2ccccc2)sc1C(=O)NCCNc1ncccn1`: 4.32%.
As to `CNS(=O)(=O)c1cccc(CNC(=O)c2c(C)nn(C)c2C)c1`, the Percent Effect stood at 1.07%.
Still for that read-out and setting: with `Clc1ccc(CN2CCCC(Cn3cncn3)C2)c2ncccc12` (stereo not drawn) the figure was -1.38%.
On the same count and under the same terms, with `CCN(CC)Cc1cn2c(n1)CN(C(=O)c1cnccn1)CC2` the figure was 6.69%; with `CN(C)C(=O)[C@H]1C[C@@H]2CN(S(=O)(=O)Cc3ccccc3)C[C@H]1O2`, 3.96%; with `CCc1nc(C2CCCN(C(=O)c3cccc4cn[nH]c34)C2)no1` (stereo not drawn), -2.77%.
On the same count and under the same terms, with `CC(C(=O)NCCOc1ccc2c(c1)OCO2)n1cncn1` (stereo not drawn) the figure was 6.08%.
For the compound `CC(C)OCCCNC(=O)CN1CCC(N2CCN(C)C2=O)CC1`, the Percent Effect was -1.9%.
Still for that read-out and setting: the same measure for `CN(C)c1nc2c(c(=O)[nH]1)CCN(C(=O)c1cccc3nccnc13)C2`: -33.1%.
